# Measurements as given in the supplement of paper PMC10849652.
# The full data set covers some 7,900 targets. This sample favours those with a hit. About 0.6% of all pairs of compound and target were hits. Values without a mark were called inactive.
# How the values were obtained:
# Test in all cases: log2 fold change, soluble protein after heating vs DMSO (PISA); higher = thermal stabilisation; K562 cells, 10 uM, 30 min; active = over 0.2 and 3.5 SD of the protein, either way, in both replicates (recomputed)
# [1] = compound: CC[C@@H]1C(=O)N(C)c2cnc(Nc3ccc(C(=O)NC4CCN(C)CC4)cc3OC)nc2N1C1CCCC1
# Outline: (§1)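 Quantification of soluble protein used TMTpro 16plex LC-MS/MS, with channel sums equalised. Samples were the supernatant after 21,000xg for 90 min of pooled aliquots from K562 cells (2×10^6 cells/mL) treated with 10 μM compound for 30 min, heated for 3 min over 48°C-58°C, and extracted in PBS with 0.5% NP-40 at 4°C. Values, from duplicates, describe thermal stability against control samples on a log2 fold-change scale.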
# volasertib = compound: CC[C@@H]1C(=O)N(C)c2cnc(Nc3ccc(C(=O)N[C@H]4CC[C@H](N5CCN(CC6CC6)CC5)CC4)cc3OC)nc2N1C(C)C [volasertib]
# Outline: as §1
# [2] = compound: CC[C@H](C)N1C=C(C2=C(C=C(C=C21)C3=CN=C(C=C3)N4CCNCC4)C(=O)NCC5=C(C=C(NC5=O)C)C)C
# Outline: as §1
# epoxomicin = compound: CC[C@H](C)[C@@H](C(=O)N[C@@H]([C@@H](C)O)C(=O)N[C@@H](CC(C)C)C(=O)[C@]1(CO1)C)NC(=O)[C@H]([C@@H](C)CC)N(C)C(=O)C [epoxomicin]
# Outline: as §1
# [3] = compound: CCn1c(C(=O)N(C2CC2)C2CC2)cc2c3c(ncn3C)c(Nc3cc(C)n(C)n3)nc21
# Outline: as §1
# [4] = compound: CCn1cc(-c2ccnc3[nH]c(-c4cccc(CN(C)C)c4)cc23)c(-c2ccc(NC(=O)N(C)C)cc2)n1
# Outline: as §1
# [5] = compound: CN(C)CC(=O)Nc1ccc2[nH]c(=O)c3ccccc3c2c1
# Outline: as §1
# rosiglitazone = compound: CN(CCOC1=CC=C(C=C1)C[C@H]2C(=O)NC(=O)S2)C3=CC=CC=N3 (racemic) [rosiglitazone]
# Outline: as §1
# [6] = compound: CN1C2=C(C3=C1C(=O)N(N=C3)CC4=CC(=CC=C4)N)SC(=C2)S(=O)C
# Outline: as §1
# [7] = compound: CN1CCC(CNc2ccc3ncc(-c4cccc(OC(F)(F)F)c4)n3n2)CC1
# Outline: as §1
# saracatinib = compound: CN1CCN(CCOc2cc(OC3CCOCC3)c3c(Nc4c(Cl)ccc5c4OCO5)ncnc3c2)CC1 [saracatinib]
# Outline: as §1
# sotrastaurin = compound: CN1CCN(c2nc(C3=C(c4c[nH]c5ccccc45)C(=O)NC3=O)c3ccccc3n2)CC1 [sotrastaurin]
# Outline: as §1
# alvocidib = compound: CN1CC[C@H](c2c(O)cc(O)c3c(=O)cc(-c4ccccc4Cl)oc23)[C@H](O)C1 [alvocidib]
# Outline: as §1
# Tubastatin A = compound: CN1CCc2c(c3ccccc3n2Cc2ccc(C(=O)NO)cc2)C1 [Tubastatin A]
# Outline: as §1
# [8] = compound: CNC(=O)C1=CC=CC=C1NC2=NC(=NC=C2Cl)NC3=C(C=C(C=C3)N4CCOCC4)OC
# Outline: as §1
# defactinib = compound: CNC(=O)c1ccc(Nc2ncc(C(F)(F)F)c(NCc3nccnc3N(C)S(C)(=O)=O)n2)cc1 [defactinib]
# Outline: as §1
# rucaparib = compound: CNCc1ccc(-c2[nH]c3cc(F)cc4c3c2CCNC4=O)cc1 [rucaparib]
# Outline: as §1
# [9] = compound: CNc1nc(-c2ccc3c(N)n[nH]c3c2)cc(N2C[C@@H](C(=O)NC3CCCCC3)CC[C@H]2C)n1
# Outline: as §1
# encorafenib = compound: COC(=O)N[C@@H](C)CNc1nccc(-c2cn(C(C)C)nc2-c2cc(Cl)cc(NS(C)(=O)=O)c2F)n1 [encorafenib]
# Outline: as §1
# [10] = compound: COC(=O)[C@H](CCSC)NC(=O)C1=C(C=C(C=C1)NC[C@H](CS)N)C2=CC=CC=C2
# Outline: as §1
# UniProt O95232, sequence (O95232 whole entry, looked up): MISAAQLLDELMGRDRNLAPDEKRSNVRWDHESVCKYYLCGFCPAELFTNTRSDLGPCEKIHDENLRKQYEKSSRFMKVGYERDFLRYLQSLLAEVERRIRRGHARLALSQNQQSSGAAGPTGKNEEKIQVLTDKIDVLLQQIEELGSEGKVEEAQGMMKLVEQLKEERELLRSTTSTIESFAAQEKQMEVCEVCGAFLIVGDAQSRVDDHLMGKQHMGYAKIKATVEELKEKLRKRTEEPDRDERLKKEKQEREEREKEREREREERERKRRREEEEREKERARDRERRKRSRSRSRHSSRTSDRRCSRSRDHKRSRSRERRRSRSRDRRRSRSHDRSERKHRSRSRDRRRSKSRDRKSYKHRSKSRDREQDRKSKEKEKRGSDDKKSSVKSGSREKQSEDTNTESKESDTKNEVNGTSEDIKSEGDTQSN
# UniProt P43362, sequence (P43362 whole entry, looked up): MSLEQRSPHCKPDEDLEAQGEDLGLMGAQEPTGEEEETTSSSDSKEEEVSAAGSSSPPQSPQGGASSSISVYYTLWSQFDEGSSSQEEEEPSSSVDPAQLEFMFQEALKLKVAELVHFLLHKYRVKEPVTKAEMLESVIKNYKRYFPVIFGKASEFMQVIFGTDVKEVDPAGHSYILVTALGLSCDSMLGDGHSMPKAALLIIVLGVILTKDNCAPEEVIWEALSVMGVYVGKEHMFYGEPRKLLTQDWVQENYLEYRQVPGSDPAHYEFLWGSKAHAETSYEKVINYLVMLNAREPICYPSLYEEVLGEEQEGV
# UniProt Q86UP2, sequence (Q86UP2 whole entry, looked up): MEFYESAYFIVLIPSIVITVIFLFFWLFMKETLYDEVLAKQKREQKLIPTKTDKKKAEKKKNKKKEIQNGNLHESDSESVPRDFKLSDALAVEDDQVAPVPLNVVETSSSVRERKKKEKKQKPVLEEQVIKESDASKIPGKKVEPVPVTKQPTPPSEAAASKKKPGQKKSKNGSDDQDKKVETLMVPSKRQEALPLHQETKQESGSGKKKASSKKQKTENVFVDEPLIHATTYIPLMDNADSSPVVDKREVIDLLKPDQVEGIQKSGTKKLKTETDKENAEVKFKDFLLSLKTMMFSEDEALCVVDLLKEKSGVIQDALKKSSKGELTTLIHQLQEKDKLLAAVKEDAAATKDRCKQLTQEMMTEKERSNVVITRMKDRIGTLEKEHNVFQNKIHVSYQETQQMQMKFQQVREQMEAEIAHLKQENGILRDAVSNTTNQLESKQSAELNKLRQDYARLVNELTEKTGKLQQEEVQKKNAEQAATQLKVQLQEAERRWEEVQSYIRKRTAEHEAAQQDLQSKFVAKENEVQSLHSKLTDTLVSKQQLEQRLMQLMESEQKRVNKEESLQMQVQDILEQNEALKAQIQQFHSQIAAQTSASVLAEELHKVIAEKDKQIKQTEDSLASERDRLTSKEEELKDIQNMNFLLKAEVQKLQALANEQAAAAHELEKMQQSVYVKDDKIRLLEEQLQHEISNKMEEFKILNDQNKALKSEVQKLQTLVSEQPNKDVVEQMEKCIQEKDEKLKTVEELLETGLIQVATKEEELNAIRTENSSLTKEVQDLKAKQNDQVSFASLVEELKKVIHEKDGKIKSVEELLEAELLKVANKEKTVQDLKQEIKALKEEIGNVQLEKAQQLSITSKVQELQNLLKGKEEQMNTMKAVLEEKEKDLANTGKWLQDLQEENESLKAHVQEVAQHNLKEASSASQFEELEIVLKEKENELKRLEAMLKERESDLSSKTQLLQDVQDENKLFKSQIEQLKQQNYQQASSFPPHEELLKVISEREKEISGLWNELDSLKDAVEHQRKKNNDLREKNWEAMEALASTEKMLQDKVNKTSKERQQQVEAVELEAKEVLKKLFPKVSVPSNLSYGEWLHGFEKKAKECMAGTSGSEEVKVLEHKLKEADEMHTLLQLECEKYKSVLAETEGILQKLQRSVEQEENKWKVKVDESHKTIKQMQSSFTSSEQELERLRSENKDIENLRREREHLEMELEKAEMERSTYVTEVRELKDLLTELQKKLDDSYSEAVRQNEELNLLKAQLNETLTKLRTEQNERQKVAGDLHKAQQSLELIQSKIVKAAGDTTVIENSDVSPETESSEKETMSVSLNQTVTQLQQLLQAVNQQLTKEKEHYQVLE
# UniProt O94829, sequence (O94829 whole entry, looked up): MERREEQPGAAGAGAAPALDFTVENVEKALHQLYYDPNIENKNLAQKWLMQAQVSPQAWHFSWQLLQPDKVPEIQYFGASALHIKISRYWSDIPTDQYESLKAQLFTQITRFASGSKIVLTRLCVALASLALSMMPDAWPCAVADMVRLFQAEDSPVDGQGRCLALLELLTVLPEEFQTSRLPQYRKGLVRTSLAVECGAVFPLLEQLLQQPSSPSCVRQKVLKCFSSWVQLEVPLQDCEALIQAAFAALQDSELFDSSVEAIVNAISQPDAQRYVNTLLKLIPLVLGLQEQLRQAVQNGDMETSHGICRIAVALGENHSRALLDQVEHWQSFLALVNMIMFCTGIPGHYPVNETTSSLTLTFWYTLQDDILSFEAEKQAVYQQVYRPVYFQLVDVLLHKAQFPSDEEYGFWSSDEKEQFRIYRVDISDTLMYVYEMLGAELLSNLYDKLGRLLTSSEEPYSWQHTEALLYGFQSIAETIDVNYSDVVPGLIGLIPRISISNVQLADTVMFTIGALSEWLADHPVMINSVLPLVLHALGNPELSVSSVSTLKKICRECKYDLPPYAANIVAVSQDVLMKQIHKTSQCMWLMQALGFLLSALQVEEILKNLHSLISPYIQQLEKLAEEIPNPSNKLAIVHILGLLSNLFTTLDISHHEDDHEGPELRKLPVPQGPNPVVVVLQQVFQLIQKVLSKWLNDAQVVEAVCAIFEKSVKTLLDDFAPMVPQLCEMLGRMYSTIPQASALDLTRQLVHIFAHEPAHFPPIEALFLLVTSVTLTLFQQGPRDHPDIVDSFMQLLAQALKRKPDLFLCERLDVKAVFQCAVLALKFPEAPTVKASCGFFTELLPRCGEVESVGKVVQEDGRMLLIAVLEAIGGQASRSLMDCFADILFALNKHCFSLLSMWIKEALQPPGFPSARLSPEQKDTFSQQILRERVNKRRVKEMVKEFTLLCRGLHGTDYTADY
# UniProt O94822, sequence (O94822 whole entry, looked up): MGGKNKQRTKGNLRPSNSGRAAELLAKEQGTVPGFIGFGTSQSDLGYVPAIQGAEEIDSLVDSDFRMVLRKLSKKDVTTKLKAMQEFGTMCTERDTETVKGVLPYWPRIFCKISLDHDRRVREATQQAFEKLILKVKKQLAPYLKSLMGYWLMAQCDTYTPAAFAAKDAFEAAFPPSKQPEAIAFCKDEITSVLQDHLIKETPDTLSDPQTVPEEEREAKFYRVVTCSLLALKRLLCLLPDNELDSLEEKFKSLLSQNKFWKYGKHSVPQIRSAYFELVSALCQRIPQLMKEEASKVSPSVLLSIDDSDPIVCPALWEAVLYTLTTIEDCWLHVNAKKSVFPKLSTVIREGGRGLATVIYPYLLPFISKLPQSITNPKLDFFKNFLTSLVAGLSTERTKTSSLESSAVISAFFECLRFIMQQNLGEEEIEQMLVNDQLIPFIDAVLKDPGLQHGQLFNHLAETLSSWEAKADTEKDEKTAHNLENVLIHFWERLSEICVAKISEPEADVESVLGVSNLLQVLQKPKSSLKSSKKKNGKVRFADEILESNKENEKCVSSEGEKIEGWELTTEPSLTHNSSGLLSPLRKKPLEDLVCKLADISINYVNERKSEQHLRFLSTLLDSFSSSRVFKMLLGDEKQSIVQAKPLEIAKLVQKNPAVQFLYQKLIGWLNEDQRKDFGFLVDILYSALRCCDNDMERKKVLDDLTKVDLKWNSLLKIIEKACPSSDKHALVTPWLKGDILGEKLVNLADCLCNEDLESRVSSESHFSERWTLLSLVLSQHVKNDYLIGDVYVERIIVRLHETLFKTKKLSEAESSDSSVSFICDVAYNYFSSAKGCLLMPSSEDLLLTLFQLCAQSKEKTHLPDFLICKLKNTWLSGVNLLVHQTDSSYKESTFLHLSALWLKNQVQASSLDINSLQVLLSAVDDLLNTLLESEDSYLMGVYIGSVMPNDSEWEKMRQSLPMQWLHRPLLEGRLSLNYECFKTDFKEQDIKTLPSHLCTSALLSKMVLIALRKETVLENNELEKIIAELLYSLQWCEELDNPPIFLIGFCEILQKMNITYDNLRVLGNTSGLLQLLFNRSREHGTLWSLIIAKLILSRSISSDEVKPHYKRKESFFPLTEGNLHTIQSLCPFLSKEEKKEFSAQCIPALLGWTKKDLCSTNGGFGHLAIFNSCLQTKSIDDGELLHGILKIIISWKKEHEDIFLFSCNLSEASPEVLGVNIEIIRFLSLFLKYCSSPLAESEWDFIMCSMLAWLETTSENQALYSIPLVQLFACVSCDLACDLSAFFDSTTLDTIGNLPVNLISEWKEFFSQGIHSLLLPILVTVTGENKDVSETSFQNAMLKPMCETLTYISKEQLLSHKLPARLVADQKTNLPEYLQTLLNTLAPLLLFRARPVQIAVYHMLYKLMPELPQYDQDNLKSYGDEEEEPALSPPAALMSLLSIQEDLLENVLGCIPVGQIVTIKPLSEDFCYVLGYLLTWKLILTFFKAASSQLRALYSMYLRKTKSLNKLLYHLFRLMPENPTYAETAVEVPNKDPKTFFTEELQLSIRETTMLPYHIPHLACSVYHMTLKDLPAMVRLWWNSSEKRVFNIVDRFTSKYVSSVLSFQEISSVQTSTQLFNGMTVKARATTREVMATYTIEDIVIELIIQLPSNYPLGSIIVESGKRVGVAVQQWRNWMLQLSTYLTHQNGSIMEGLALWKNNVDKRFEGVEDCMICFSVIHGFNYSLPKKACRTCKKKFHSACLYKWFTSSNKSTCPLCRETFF
Target,log2 fold change [1],log2 fold change (volasertib),log2 fold change [2],log2 fold change (epoxomicin),log2 fold change [3],log2 fold change [4],log2 fold change [5],log2 fold change (rosiglitazone),log2 fold change [6],log2 fold change [7],log2 fold change (saracatinib),log2 fold change (sotrastaurin),log2 fold change (alvocidib),log2 fold change (Tubastatin A),log2 fold change [8],log2 fold change (defactinib),log2 fold change (rucaparib),log2 fold change [9],log2 fold change (encorafenib),log2 fold change [10]
LTN1 isoform 3 (UniProt O94822),-0.16,-0.459 (active),0.079,-0.012,-0.075,-0.019,0.043,0.05,0.06,-0.498 (active),-0.016,-0.114,-0.042,0.196,0.01,-0.114,0.158,-0.012,0.047,-0.057
KTN1 (UniProt Q86UP2),0.039,-0.242,0.028,0.037,0.091,0.084,0.006,-0.009,0.127,-0.006,0.001,-0.07,0.109,0.032,-0.12,0.109,0.155,-0.079,0.137,-0.053
LUC7L3 (UniProt O95232),-0.057,-0.185,0.027,0.005,-0.025,0,-0.031,0.004,-0.009,-0.074,-0.003,0.013,-0.049,-0.007,-0.314 (active),-0.113,-0.008,-0.048,0.028,-0.003
MAGEA9 (UniProt P43362),-0.11,-0.39 (active),-0.057,-0.044,-0.05,-0.088,0.044,0.038,-0.084,-0.116,0.041,-0.037,-0.346,-0.038,-0.001,-0.175,-0.153,0.015,0.039,-0.082
MAP2K1 (UniProt Q02750),-0.017,-0.058,0.024,0.053,-0.006,-0.092,0.032,0.029,-0.06,-0.113,0.02,0.028,-0.05,-0.018,-0.053,-0.011,-0.049,-0.005,0.005,0.009
LMBRD2 (UniProt Q68DH5),-0.063,-0.042,-0.012,0.081,-0.007,-0.018,0.002,-0.023,-0.008,-0.362 (active),0.04,0.02,-0.041,-0.032,-0.014,-0.01,0.003,-0.037,0.021,-0.021
ILKAP (UniProt Q9H0C8),-0.135,-0.343 (active),0.127,0.077,-0.071,-0.052,0.086,0.023,-0.085,-0.064,-0.057,-0.087,-0.152,0.055,-0.021,-0.155,0.011,0.055,0.061,-0.078
IPO13 (UniProt O94829),-0.367 (active),-0.291 (active),-0.081,0.048,0.015,-0.084,-0.013,0.072,0.048,-0.333 (active),0.111,-0.123,0.013,-0.03,0.001,-0.04,-0.016,-0.109,0.039,0.033
